Only some compounds are listed: those with a hit (about 4.2% of all), similar ones and a draw of the others.
GDH-TPI inh: GDH-TPI coupled enzyme inhibition counter-screen | AID 588335 | 1.2% of 360,000 active | inhibition, % at 4.8 µM | GDH-TPI coupled enzyme counterscreen, NADH absorbance; in the data active = inhibition above about 30%;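 also: 0% = DMSO wells and 100% = wells lacking the enzyme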
BJeLR lethal: BJeLR cell viability loss; BJeLR (HRASV12) viability, CellTiter-Glo ATP luminescence, 48 h; 0.17% of 300,000 active; inhibition, % (test concentration not listed); in the data active = inhibition above about 50%
RecA splice inh: inhibitors of M. tuberculosis RecA intein splicing | P9WHJ3 | cell-free RecA intein splicing, fluorescence | inhibition, % (no concentration beside the values) | 0.75% of 290,000 active | AID 2221; in the data active = inhibition above about 30%;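 also: 0% = vehicle wells and 100% = reference inhibitor control wells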
PrPC TRFRET: inhibitors of human cell surface prion protein PrPC. P04156. TR-FRET read-out. inhibition, % at 13.8 µM. 0.43% of 370,000 active. AID 720596; in the data active = inhibition above about 24%; also: 0% = median of the test wells and 100% = reference compound wells
Mtb FBA inh: inhibitors of M. tuberculosis fructose-bisphosphate aldolase. purified M. tuberculosis FBA, fluorescence read-out. inhibition, % at 1 µM. 2.3% of 360,000 active; in the data active = inhibition above about 27%;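 also: 0% = vehicle and 100% = reference inhibitor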
Target sequence (P9WQA3 whole entry, looked up): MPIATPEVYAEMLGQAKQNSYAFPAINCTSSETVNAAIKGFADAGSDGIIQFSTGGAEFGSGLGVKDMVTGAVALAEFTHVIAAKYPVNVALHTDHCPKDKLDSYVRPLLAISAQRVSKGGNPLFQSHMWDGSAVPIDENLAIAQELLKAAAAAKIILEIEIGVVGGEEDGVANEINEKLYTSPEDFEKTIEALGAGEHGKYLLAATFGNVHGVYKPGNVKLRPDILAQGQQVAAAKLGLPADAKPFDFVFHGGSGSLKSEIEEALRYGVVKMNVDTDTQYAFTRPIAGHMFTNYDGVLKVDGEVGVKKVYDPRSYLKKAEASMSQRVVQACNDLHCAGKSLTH
Active calls of the source: *.

For O=C(c1cccnc1)N1CCN(c2ccc(Cl)cc2)CC1 the results were GDH-TPI inh 32*, BJeLR lethal 3, RecA splice inh -1, PrPC TRFRET 1 and Mtb FBA inh 3.
Screening O=c1c2ccccc2nc(COc2ccccc2)n1/N=C/c1ccc(O)c(O)c1 returned GDH-TPI inh 34*, BJeLR lethal 11, RecA splice inh 3, PrPC TRFRET 3 and Mtb FBA inh 4.
CC(=O)Nc1nc(-c2ccccc2)cc(-c2ccco2)c1C#N was read as GDH-TPI inh 16, PrPC TRFRET -18 and Mtb FBA inh active.
`CCOc1ccc2c(c1)C(NC(C)=O)C(=O)N2CCN1CCOCC1` (centres undefined) gave GDH-TPI inh 2, BJeLR lethal 3, RecA splice inh 43*, PrPC TRFRET -6 and Mtb FBA inh -1.
For COc1ccc(-c2csc(NC(=O)c3cc(C)on3)c2C#N)cc1OC the results were GDH-TPI inh 38*, BJeLR lethal 6, RecA splice inh -3, PrPC TRFRET -5 and Mtb FBA inh 6.
COCCCNC(=O)/C(=C\c1cccn1C)NC(=O)c1cccs1 was read as GDH-TPI inh 34*, BJeLR lethal -3, RecA splice inh -2, PrPC TRFRET -7 and Mtb FBA inh 3.
O=[N+]([O-])c1cc(/C=N/n2cnnc2)ccc1N1CCCC1 was read as GDH-TPI inh 37*, BJeLR lethal -16, RecA splice inh 1, PrPC TRFRET -26 and Mtb FBA inh -3.
`Cc1cc(Br)ccc1Nc1nc(N)nc(N)c1N=O` gave GDH-TPI inh 32*, PrPC TRFRET -19 and Mtb FBA inh 5.
For COc1ccc(-c2noc(C3CCCN(C(=O)Nc4ccc(C)c(F)c4)C3)n2)cc1 (centres undefined) the results were PrPC TRFRET -1.
`NC(=Nc1ccccc1)NC(=O)c1nc(Cl)c(N)nc1N` gave GDH-TPI inh 22, BJeLR lethal 5, RecA splice inh -4, PrPC TRFRET -13 and Mtb FBA inh 23.
Screening c1cncc(-c2nc(N3CCOCC3)c3ccccc3n2)c1 returned GDH-TPI inh 17, BJeLR lethal -1 and Mtb FBA inh -2.
Screening O=C1CCCC/C1=C\Nc1ccc(O)cc1 returned GDH-TPI inh 33*, BJeLR lethal -7, RecA splice inh -62, PrPC TRFRET -16 and Mtb FBA inh 2.
For Cc1ccnc(SCc2cc(=O)c(OC(=O)c3ccc(C#N)cc3)co2)n1 the results were PrPC TRFRET -2.
For O=C(/C=C/c1ccco1)NC(=S)Nc1ccccc1N1CCOCC1 the results were GDH-TPI inh 46*, BJeLR lethal -4, RecA splice inh 1, PrPC TRFRET -8 and Mtb FBA inh -2.
For N#Cc1ccccc1N1CCN(S(=O)(=O)c2ccc3c(c2)CCC(=O)N3)CC1 the results were PrPC TRFRET 0.
For CCC(=O)Oc1ccc(C(=O)Nc2cccc(C(=O)c3ccccc3)c2)cc1 the results were GDH-TPI inh -5, BJeLR lethal 12, RecA splice inh 36*, PrPC TRFRET 16 and Mtb FBA inh 1.
Screening COc1ccc(C2CC(c3cccc(C(F)(F)F)c3)=NN2c2ccc(S(N)(=O)=O)cc2)cc1 (centres undefined) returned GDH-TPI inh 4, PrPC TRFRET 0 and Mtb FBA inh active.
Screening N#Cc1ccc(S(=O)(=O)N2CCCc3nc(-c4ccc(F)cc4)ccc32)cc1 returned PrPC TRFRET -7.
For COc1ccc(OC)c(/C=C2\Oc3cc(OCC(=O)N4CC(O)C[C@H]4C(=O)O)ccc3C2=O)c1 (some centres undefined) the results were GDH-TPI inh 40*, BJeLR lethal -5, RecA splice inh -5, PrPC TRFRET -34 and Mtb FBA inh -6.
Screening Cc1[nH]c2ccccc2c1/C=N/NC(N)=S returned GDH-TPI inh 37*, BJeLR lethal 14, RecA splice inh -1, PrPC TRFRET -6 and Mtb FBA inh -1.
CC(C)(C)C(=O)c1sc(Nc2ccccc2)nc1N was read as GDH-TPI inh 40*, BJeLR lethal -10, RecA splice inh 5, PrPC TRFRET 0 and Mtb FBA inh -3.
`Cn1cccc1-c1nc2ccc(NC(=O)c3ccco3)cc2[nH]1` gave GDH-TPI inh 27, BJeLR lethal -4, RecA splice inh -5, PrPC TRFRET -5 and Mtb FBA inh 0.
